Assay outcomes as filed in PubChem.
NPC1 promoter act: activates the NPC1 promoter | Potency, µM (top dose mostly 9.22 µM), for inactives: at the highest dose activation, hits mostly activators | Huh7 NPC1 promoter luciferase reporter, 24 h | hit rate 2.4% among 320,000; also: % of control where 0% means no effect; nearly all actives have a fitted effect of over 60% in size
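Huh7 cells stably carrying NPC1 promoter–luciferase, plated in Opti-MEM with 10% FBS for 2 h, were exposed to compound in DMSO for 24 h at 37 °C; luciferase reagent was added for 10 min and luminescence read.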
ELG1 genotoxic: genotoxicity induction in ELG1-luciferase HEK293T cells; hit rate 1.3% among 330,000; AID 504466; Potency, µM (titrated, usually from 46 µM), inactives show top-dose activity change, positive = activation, actives largely listed as activators; HEK293T ELG1-luciferase reporter, luminescence, 16 h; also: % of control where 0% means no effect; nearly all actives have a fitted effect of over 60% in size
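16 hr compound incubation (37 °C, 5% CO2) of HEK293T cells carrying luciferase-tagged ELG1; luciferase then measured by ONE-Glo luminescence after 30 min at RT.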
SMN2 splice enh: increases expression of the SMN2 splice variant | HEK293 SMN2-luciferase splicing reporter, luminescence, 30-36 h | Potency, µM (doses to about 46.1 µM), for inactives: at the top dose activity change, positive = activation, usual class: activators | hit rate 2.8% among 210,000 | AID 1458; also: % of control where 0% means no effect; nearly all actives have a fitted effect of over 55% in size
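qHTS luciferase splicing reporter: luminescence rises when SMN2 exon 7 is included in transfected HEK293 cells. Compound exposure lasted 30-36 h at 37C, with 4.5 mM final sodium butyrate as control, followed by a ONE-Glo read.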
FLuc counter: firefly luciferase modulation, counter-screen for miR-21 project; purified FLuc, Km substrates, luminescence inhibition; Potency, µM (highest dose often 57.5 µM), for inactives: at the top dose activity change, negative = inhibition, usual class: inhibitors; P08659; hit rate 6.9% among 360,000; AID 588342;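 also: plate controls were vehicle for no effect and reference inhibitor for full effect; nearly all actives have a fitted effect of over 55% in size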
Target sequence (P08659 whole entry, looked up): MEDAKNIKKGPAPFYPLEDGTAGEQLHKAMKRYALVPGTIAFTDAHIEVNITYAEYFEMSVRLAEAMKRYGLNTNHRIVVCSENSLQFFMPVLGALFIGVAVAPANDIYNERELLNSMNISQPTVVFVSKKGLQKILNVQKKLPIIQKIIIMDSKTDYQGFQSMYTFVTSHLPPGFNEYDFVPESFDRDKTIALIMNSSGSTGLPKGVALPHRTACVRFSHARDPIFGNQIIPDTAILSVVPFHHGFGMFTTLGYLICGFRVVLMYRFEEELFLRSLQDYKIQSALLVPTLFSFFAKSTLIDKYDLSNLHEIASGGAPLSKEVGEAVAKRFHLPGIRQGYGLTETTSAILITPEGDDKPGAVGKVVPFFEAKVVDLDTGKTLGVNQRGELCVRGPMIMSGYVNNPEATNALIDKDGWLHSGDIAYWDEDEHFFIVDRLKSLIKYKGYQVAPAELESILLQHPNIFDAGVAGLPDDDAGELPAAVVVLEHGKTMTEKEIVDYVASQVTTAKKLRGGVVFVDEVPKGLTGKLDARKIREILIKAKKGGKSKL
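Biochemical qHTS of compounds, final roughly 60 µM downward over six points, against 10 nM purified firefly luciferase using Km concentrations of substrates (10 uM D-luciferin, 10 uM ATP) in Tris acetate pH 7.5 buffer; luminescence output.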
ELG1 repair inh: blocks ELG1-dependent DNA repair in HEK293T cells; HEK293T ELG1-luciferase reporter, luminescence, 16 h; DNA damage induced by 5-fluorouridine; Potency, µM (highest dose often 46.1 µM), without a hit: top-dose activity change, negative = inhibition, actives largely listed as inhibitors; hit rate 2.3% among 330,000; AID 504467; also: % is scaled to controls: 0 for no effect and ±100 for the full control effect; nearly all actives have a fitted effect of over 55% in size
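Quantitative HTS, concentration-response format. 2,000 cells/well co-treated with 5-fluorouridine and compound, 16 hr in 5% CO2 at 37 °C; ONE-Glo luminescence read after 30 min.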
Rab9 prom act: Rab9 promoter activation; Potency, µM (doses to about 9.22 µM), for inactives: at the highest dose activation, negative = inhibition, actives largely listed as activators; hit rate 2.8% among 320,000; Huh7 Rab9 promoter-luciferase reporter, luminescence, 24 h; also: % of control where 0% means no effect; nearly all actives have a fitted effect of over 60% in size
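Cell-based reporter: Huh7 stable for Rab9 promoter-driven luciferase, plated in reduced-serum medium with 10% FBS at 1500 cells/well, compound-treated 24 h at 37 °C, luminescence read after 10 min reagent.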
* = called active by the depositor; ? = inconclusive; . = not tested or not shown; [ ] = dose if it differs, or a comment. Most compounds without a hit are left out; they make up all but 9.3% or so of the library. Calls follow the shape of the dose curve; as a rule, active = well fitted curve in the direction sought with a large enough effect; inconclusive = small, poorly fitted or top-dose-only effect, or another doubt; inactive = no such curve, though single readings can be large; an effect the other way counts as inactive or inconclusive. Potency is read from the fitted curve at half-maximal effect.

SMILES | NPC1 promoter act | ELG1 genotoxic | SMN2 splice enh | FLuc counter | ELG1 repair inh | Rab9 prom act
CSc1ccccc1NC(=O)C1CC(c2c(F)cccc2Cl)=NO1 (configuration not stated) | 14% | ? | . | 17µM* | ? | 16%
Cc1ccccc1NC(=O)COC(=O)c1ccc2c(c1)OCCO2 | -2% | 0% | . | ? | ? | 0%
CCc1nc2ccccc2[nH]1 | -1% | 0% | 0% | 0% | 11% | 6%
O=C(O)CN(CCc1ccccc1)S(=O)(=O)c1ccccc1 | -3% | -3% | . | 1% | 0% | -2%
O=C1/C(=C/c2ccccc2)CCCc2ccccc21 | 0% | ? | -10% | 11µM* | ? | 3%
O=C(NCCN1CCOCC1)c1cc(-c2ccc(F)cc2)on1 | 12% | 10% | -22% | -1% | ? | 19%
COc1cc(OC)cc(C(=O)OCC(=O)Nc2ccc3[nH]c(=O)[nH]c3c2)c1 | 3% | 1% | . | 6% | 0% | 3%
Cc1ccc(OCC(=O)Nc2nnc(S(=O)(=O)N3CCC(C)CC3)s2)cc1 | -2% | -1% | . | 6% | 2% | -11%
Cc1nnc(NC(=O)CSc2ccc(-c3ccc(Cl)cc3)nn2)s1 | 17% | ? | 13% | ? | ? | 0%
CC(=O)NNc1nc(-c2ccc(NC(C)=O)cc2)cs1 | 0% | -1% | 13% | 1% | 13% | -2%
S=C(NCc1ccccc1)Nc1ccc(Oc2ccccc2)cc1 | -5% | -7% | . | -21% | -20% | -3%
O=[N+]([O-])c1ccc(N/N=C/c2c[nH]c3ccccc23)cc1 | -2% | 15% | -10% | ? | ? | -2%
CC(=O)c1sc(NC(=O)C2CCN(C(=O)c3ccc(F)cc3)CC2)nc1-c1ccccc1 | 0% | -1% | . | 2% | ? | -6%
O=C(CN1C(=O)NC2(CCCCC2)C1=O)Nc1ccc2c(c1)OCCCO2 | 3.2µM* | ? | . | 12µM* | ? | 3.2µM*
Cc1[nH]c2ccccc2c1C(O)CN1CCN(c2cccc(C(F)(F)F)c2)CC1 (configuration not stated) | -8% | 3% | . | -5% | 15µM* | -8%
COc1ccc(Cn2c(CNC(=O)Cc3cccc([N+](=O)[O-])c3)nc3cccnc32)cc1 | . | . | . | -3% | . | .
O=C(O)Cc1sc(N/N=C\c2ccccc2)nc1-c1ccccc1 | 7% | 0% | 16% | 24µM* | 14% | 12%
O=C(Nc1nc(-c2ccccn2)cs1)c1ccccc1-n1cnnn1 | -11% | 10% | . | ? | 2.6µM* | -26%
O=C(NCc1ccccc1)c1cccc(COc2ccc(Cl)cc2)c1 | 1.8µM* | ? | 6.3µM* | 17µM* | ? | 2.8µM*
COc1ccc(-c2nc(SCC(=O)Nc3c(F)cccc3F)n[nH]2)cc1 | -1% | 16% | . | 12µM* | 13% | -3%
CCCn1c(-c2ccc(F)cc2)nc2c(NCCCN3CCCCC3C)nc(C)nc21 (configuration not stated) | . | . | -9% | . | . | .
Cc1ccc(Nc2nc(Cl)c(C=O)s2)cc1Cl | -7% | -2% | 4% | 21µM* | 17% | 0%
Cc1cc(NC(=O)Nc2cccc(Cl)c2)n(-c2ccccn2)n1 | 0% | -1% | . | ? | 16µM* | 0%
N=c1oc2ccccc2cc1C(=O)NC1CCCCCC1 | ? | ? | . | 4.8µM* | ? | -46%
Cc1cccc(OCC(=O)Nc2ccc(S(=O)(=O)Nc3onc(C)c3C)cc2)c1C | -4% | -2% | 6% | ? | -4% | -3%
SMILES | NPC1 promoter act | ELG1 genotoxic | SMN2 splice enh | FLuc counter | ELG1 repair inh | Rab9 prom act
Cc1ccc(-c2csc(NC(=O)c3ccco3)n2)cc1C | 2.2µM* | ? | . | 8.5µM* | ? | 4µM*
COCCCNC(=O)c1nn(C)c2c1CS(=O)(=O)c1ccccc1-2 | . | . | . | -17% | . | .
Cn1c(CO)cnc1SCc1ccc(Cl)cc1 | 3.5µM* | 7% | 8% | -16% | ? | ?
CCC(=O)Nc1ccc(C(=O)Nc2cccnc2)cc1 | 11% | ? | ? | ? | ? | -1%
COc1ccc(C(c2sc3ncnn3c2O)N2CC(C)OC(C)C2)cc1OC (configuration not stated) | -2% | 15% | 24% | 19µM* | ? | -2%
CCOc1ccccc1N(CC(=O)NC1CCCCC1)C(=O)CCC(=O)Nc1nccs1 | -4% | -4% | . | 1% | -11% | 0%
COc1cccc(NC(=S)N2CCC(c3ccc(C)cc3)C2)c1 (configuration not stated) | 29% | 7% | . | 13µM* | ? | ?
Cc1cc(C(=O)O)ccc1[C@H](N)C(=O)O | . | . | 1% | . | . | .
COc1ccc(-c2csc(NC(=S)NC(=O)c3cccs3)n2)cc1OC | -3% | -9% | -8% | ? | 21µM* | -5%
Cc1ccc(C(=O)N/N=C/c2cn(Cc3ccccc3)c3ccccc23)cn1 | 9% | -1% | . | 12µM* | 6.5µM* | 1%
O=C(CCNC(=O)c1ccc([N+](=O)[O-])cc1)Nc1cccc(S(=O)(=O)N2CCCCCC2)c1 | -1% | -3% | . | 3% | ? | -1%
O=C(O)c1ccc(S(=O)(=O)N2CCc3ccccc3C2)cc1 | -3% | 0% | . | -6% | -17% | 6%
